PubChem BioAssay (NCATS)
“And” between values parts separate entries of the source, which are not always exact repeats. Identical values can stand only once. Results filed as inconclusive are left out. Some structures have more than one record in an assay (separate samples or runs), and their calls can disagree. The source made the active and inactive calls. Calls come from the whole dose curve; as a rule, active = well fitted inhibition curve with a large enough effect; inconclusive = small, poorly fitted or top-dose-only effect; inactive = no such curve, though single readings can be large or run the other way.

What follows are compounds tested against Rap guanine nucleotide exchange factor 4 (Homo sapiens) (UniProt Q8WZA2) (assay: Confirmatory qHTS for antagonist of cAMP-regulated guanine nucleotide exchange factor 4 (EPAC2) (AID 1645885; note: nearly all actives have a fitted effect of over 25% in size)). Settings: EPAC2 Rap1B-BODIPY-GDP exchange fluorescence, biochemical; series mostly up to 12.7 µM.
Sequence of Rap guanine nucleotide exchange factor 4 (Homo sapiens) (Q8WZA2 whole entry, looked up): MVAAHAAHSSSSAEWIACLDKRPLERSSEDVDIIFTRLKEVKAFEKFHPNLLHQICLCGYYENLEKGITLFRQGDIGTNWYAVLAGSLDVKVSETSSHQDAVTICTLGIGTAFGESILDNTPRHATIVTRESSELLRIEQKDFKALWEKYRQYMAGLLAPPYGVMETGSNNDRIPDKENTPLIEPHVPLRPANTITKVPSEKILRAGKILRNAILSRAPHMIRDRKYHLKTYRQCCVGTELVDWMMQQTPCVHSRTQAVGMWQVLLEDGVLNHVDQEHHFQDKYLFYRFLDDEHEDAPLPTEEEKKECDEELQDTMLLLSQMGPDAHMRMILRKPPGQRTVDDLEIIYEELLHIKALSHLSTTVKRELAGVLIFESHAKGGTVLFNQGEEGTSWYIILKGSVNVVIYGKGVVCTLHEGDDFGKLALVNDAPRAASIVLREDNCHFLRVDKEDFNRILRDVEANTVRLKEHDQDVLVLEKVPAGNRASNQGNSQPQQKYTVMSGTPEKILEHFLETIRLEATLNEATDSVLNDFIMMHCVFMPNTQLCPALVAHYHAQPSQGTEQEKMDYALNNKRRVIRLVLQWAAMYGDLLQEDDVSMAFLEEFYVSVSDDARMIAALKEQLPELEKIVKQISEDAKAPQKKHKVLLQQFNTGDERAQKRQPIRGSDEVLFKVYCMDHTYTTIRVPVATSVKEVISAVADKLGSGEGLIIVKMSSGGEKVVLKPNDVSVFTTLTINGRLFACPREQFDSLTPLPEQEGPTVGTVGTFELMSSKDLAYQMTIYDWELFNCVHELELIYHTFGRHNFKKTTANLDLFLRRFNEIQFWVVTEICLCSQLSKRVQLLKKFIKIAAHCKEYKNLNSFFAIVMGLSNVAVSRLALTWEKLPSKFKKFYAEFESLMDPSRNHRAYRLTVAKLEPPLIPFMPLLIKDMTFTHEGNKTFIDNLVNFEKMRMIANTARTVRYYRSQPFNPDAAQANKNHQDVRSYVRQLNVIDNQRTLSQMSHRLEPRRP
Potency is the fitted concentration of half-maximal effect.

Row | SMILES | Potency
1 | CC(C)(C)CC(C)(C)c1ccc(O)cc1 | 49.4 µM (active) and 56.9 µM (active)
2 | Oc1cc(Cl)ccc1Oc1ccc(Cl)cc1Cl | 52 µM (active)
3 | Clc1ccc(COC(Cn2ccnc2)c2ccc(Cl)cc2Cl)cc1 (centres undefined) | 44.1 µM (active) and inactive
4 | O=c1oc2ccccc2c(O)c1C(CC(O)c1ccc(-c2ccc(Br)cc2)cc1)c1ccccc1 (centres undefined) | 44.1 µM (active)
